Among the data in PubChem BioAssay (NCI) are growth values, retold here.

Among the test systems are HCT-15 colon; HT29 colon; SNB-75 CNS; SNB-19 CNS; U251 CNS; PC-3 prostate; SK-MEL-5 melanoma; UACC-62 melanoma; LOX IMVI melanoma; SK-MEL-28 melanoma.
Test in all cases: NCI-60 one-dose screen, 48 h (100 = growth as untreated, 0 = no growth, -100 = all killed)
Common to all, as to settings: 10 µM unless noted

The structures appear in SMILES notation. Where “and” joins values, the source holds several entries; their conditions need not be identical. Equal values may be shown once. This is part of a sample that, as a whole, favours compounds with a hit. Of some 83,000 tested, about 20% had one in any assay.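 Method: cells in 96-well plates; compound added at one concentration; 48 h incubation; percent growth measured; values under 10 scored active.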 Calls of active or inactive are those of the source.

For `O=C1Nc2cc(-c3ccc(NS(=O)(=O)c4ccc(C(F)(F)F)cc4)cc3)ccc2/C1=C/c1ccc[nH]1`, the growth in the assay with HCT-15 colon is 15.8% (inactive); in the assay on HT29 colon, 12.2% (inactive); with SNB-75 CNS, 18.6% (inactive); with SNB-19 CNS, 69.9% (inactive); in the assay with U251 CNS, 41.1% (inactive); with PC-3 prostate, 31.2% (inactive). The growth in the assay with SK-MEL-5 melanoma was 42.7% (inactive); with UACC-62 melanoma, 30.5% (inactive); in the assay on LOX IMVI melanoma, 46.1% (inactive); in the assay with SK-MEL-28 melanoma it was 47.4% (inactive).
On to `Cc1cccc(C)c1Nc1nnc(-c2c[nH]c3ccccc23)o1`, for which the growth was 97.6% (inactive) with HCT-15 colon; 104% (inactive) in the assay with HT29 colon; 88% (inactive) in the assay on SNB-75 CNS; 97.5% (inactive) with SNB-19 CNS; 95.6% (inactive) in the assay with U251 CNS; 76.3% (inactive) in the assay with PC-3 prostate. Further, the growth in the assay with SK-MEL-5 melanoma was 94.1% (inactive); in the assay on UACC-62 melanoma it was 83.2% (inactive); in the assay on LOX IMVI melanoma it was 83.9% (inactive); in the assay with SK-MEL-28 melanoma, 105% (inactive).
With `Cc1ccc(Nc2nnc(-c3c[nH]c4ccccc34)o2)c(C)c1`, the growth with HCT-15 colon was 8.92% (active); with HT29 colon, -37.9% (active); with SNB-75 CNS it was 27.3% (inactive); in the assay with SNB-19 CNS, 31.3% (inactive); with U251 CNS, 5.02% (active); in the assay on PC-3 prostate, 28.7% (inactive). For the same compound, the growth in the assay with SK-MEL-5 melanoma was 6.62% (active); in the assay on UACC-62 melanoma it was 7.3% (active); in the assay on LOX IMVI melanoma, 1.68% (active); in the assay on SK-MEL-28 melanoma, 54.5% (inactive).
In the case of `O=C(N/N=C/c1ccoc1)c1[nH]c2ccc(Br)cc2c1-c1ccccc1`, the growth in the assay on HCT-15 colon is -100% (active); in the assay on HT29 colon, -50.2% (active); in the assay on SNB-75 CNS, -79.6% (active); in the assay on SNB-19 CNS, -97.5% (active); in the assay with U251 CNS, -81.5% (active); with PC-3 prostate, -37.3% (active). The growth in the assay with SK-MEL-5 melanoma is -97.2% (active); with UACC-62 melanoma, -99.6% (active); with LOX IMVI melanoma, -100% (active); with SK-MEL-28 melanoma, -93.7% (active).
`Cn1cc(-c2cc(N)n3nc(-c4c[nH]c5ccccc45)cc3n2)c2ccccc21`: the growth in the assay with HCT-15 colon was -68.5% (active); in the assay on HT29 colon, -68.2% (active); with SNB-75 CNS, -46.8% (active); with SNB-19 CNS it was -88.7% (active); with U251 CNS it was -93.1% (active); in the assay with PC-3 prostate, -50.2% (active). Further, the growth is -92.5% (active) in the assay with SK-MEL-5 melanoma, -96.5% (active) with UACC-62 melanoma, -78.2% (active) in the assay on LOX IMVI melanoma and -98.8% (active) in the assay with SK-MEL-28 melanoma.
For the compound `COc1ccc(C2=NN(C(=O)[C@H]3[C@@H](c4ccco4)c4sc(=O)[nH]c4S[C@@H]3C)C(c3ccc4ccccc4c3)C2)cc1` (stereo not given in full), the growth in the assay with HCT-15 colon was 12% (inactive); with HT29 colon it was 15.3% (inactive); in the assay with SNB-75 CNS, 50.8% (inactive); with SNB-19 CNS, 39.8% (inactive); in the assay with U251 CNS, 19.5% (inactive); in the assay with PC-3 prostate, 28.6% (inactive). The growth was 36.5% (inactive) with SK-MEL-5 melanoma, 29% (inactive) with UACC-62 melanoma, 31.3% (inactive) in the assay with LOX IMVI melanoma and 32% (inactive) with SK-MEL-28 melanoma.
Consider `CCN(C(=O)CN1C(=O)/C(=C/c2ccco2)SC1=S)C1CCS(=O)(=O)C1` (stereo not given), for which the growth was 88.8% (inactive) with HCT-15 colon; 102% (inactive) with HT29 colon; 75.3% (inactive) with SNB-75 CNS; 91.8% (inactive) in the assay on SNB-19 CNS; 104% (inactive) with U251 CNS; 109% (inactive) in the assay with PC-3 prostate. Moreover, the growth is 91.9% (inactive) in the assay with SK-MEL-5 melanoma, 92.6% (inactive) in the assay on UACC-62 melanoma, 90.6% (inactive) in the assay on LOX IMVI melanoma and 98% (inactive) with SK-MEL-28 melanoma.
With `O=[N+]([O-])c1cccc(-c2nnc3c(/C=C/c4ccc(F)cc4)nc4ccccc4n23)c1`, the growth is 85.8% (inactive) in the assay with HCT-15 colon; 98.5% (inactive) in the assay with HT29 colon; 54.1% (inactive) in the assay on SNB-75 CNS; 92.5% (inactive) in the assay on SNB-19 CNS; 95.9% (inactive) in the assay with U251 CNS; 103% (inactive) in the assay on PC-3 prostate. Also, the growth in the assay with SK-MEL-5 melanoma was 90.9% (inactive); with UACC-62 melanoma, 85.1% (inactive); in the assay with LOX IMVI melanoma, 98.5% (inactive); with SK-MEL-28 melanoma, 107% (inactive).
As for `Cc1ccc(O)cc1Nc1nc(SCCN2CCOCC2)nc2c1cnn2CC(Cl)c1ccc(Br)cc1` (stereo not given), the growth in the assay on HCT-15 colon was 0.154% (active); with HT29 colon, -30.2% (active); with SNB-75 CNS, 4.06% (active); in the assay with SNB-19 CNS, 20.6% (inactive); in the assay on U251 CNS it was 15.4% (inactive); in the assay on PC-3 prostate it was 17% (inactive). Also, the growth in the assay with SK-MEL-5 melanoma was -0.938% (active); with UACC-62 melanoma, 15.6% (inactive); in the assay on LOX IMVI melanoma it was -88.4% (active); in the assay with SK-MEL-28 melanoma it was 17.1% (inactive).
`O=C1NC(=NC23CC4CC(CC(C4)C2)C3)N/C1=C\c1ccc2ncccc2c1`: the growth in the assay on HCT-15 colon is -12% (active); in the assay with HT29 colon, 1.49% (active); with SNB-75 CNS, -66.3% (active); in the assay with SNB-19 CNS, 5.85% (active); in the assay on U251 CNS, -63.7% (active); with PC-3 prostate it was -48.1% (active). The growth with SK-MEL-5 melanoma is -9.19% (active); in the assay on UACC-62 melanoma, 23.6% (inactive); with LOX IMVI melanoma, -76.9% (active); with SK-MEL-28 melanoma, -3.01% (active).
In the case of `Cc1ccc(C(=O)Nc2cc(-n3cnc(F)c3)cc(C(F)(F)F)c2)cc1C#Cc1cnc2cccnn12`, the growth was 36.2% (inactive) with HCT-15 colon; 35.4% (inactive) in the assay with HT29 colon; 132% (inactive) in the assay with SNB-75 CNS; 106% (inactive) with SNB-19 CNS; 83.7% (inactive) with U251 CNS; 89.8% (inactive) in the assay with PC-3 prostate. Besides, the growth was 38.3% (inactive) in the assay on SK-MEL-5 melanoma, 26% (inactive) in the assay on UACC-62 melanoma, 22% (inactive) in the assay on LOX IMVI melanoma and 29.3% (inactive) in the assay on SK-MEL-28 melanoma.
As for `COc1ccc(S(=O)(=O)Nc2ccc(-c3ccc4c(c3)NC(=O)/C4=C\c3ccc[nH]3)cc2)cc1OC`, the growth in the assay on HCT-15 colon was 41.4% (inactive); in the assay on HT29 colon, 8.82% (active); in the assay on SNB-75 CNS it was 13.9% (inactive); with SNB-19 CNS, 3.61% (active); in the assay on U251 CNS it was -58.5% (active); with PC-3 prostate, 44.5% (inactive). Also, the growth is 20.3% (inactive) with SK-MEL-5 melanoma, -45.9% (active) in the assay with UACC-62 melanoma, -30.1% (active) in the assay with LOX IMVI melanoma and -90.6% (active) in the assay on SK-MEL-28 melanoma.
Regarding `Cc1ccc2c(c1)nc(-c1ccccc1)n2CC(=O)N=Nc1c(O)[nH]c2ccc(Cl)cc12`, the growth is -45.7% (active) in the assay on HCT-15 colon; -62.7% (active) with HT29 colon; -83% (active) in the assay with SNB-75 CNS; -62.3% (active) in the assay on SNB-19 CNS; -77.7% (active) in the assay with U251 CNS; -51.2% (active) in the assay on PC-3 prostate. The growth is -62.6% (active) with SK-MEL-5 melanoma, -63.5% (active) in the assay with UACC-62 melanoma, -70.1% (active) in the assay on LOX IMVI melanoma and -71.7% (active) in the assay on SK-MEL-28 melanoma.
Regarding `Nc1nnc(-c2cncc(Br)c2)c(-c2c[nH]c3ccc(Cl)cc23)n1`, the growth was 55.4% (inactive) with HCT-15 colon; 106% (inactive) with HT29 colon; 57.2% (inactive) in the assay on SNB-75 CNS; 73.1% (inactive) with SNB-19 CNS; 83.9% (inactive) in the assay with U251 CNS; 90.5% (inactive) with PC-3 prostate. The growth is 70.4% (inactive) with SK-MEL-5 melanoma, 73.7% (inactive) in the assay on UACC-62 melanoma, 77.3% (inactive) with LOX IMVI melanoma and 91.2% (inactive) in the assay on SK-MEL-28 melanoma.
Turning to `N#C/C(=C/c1ccc(Cl)cc1)c1nnc(NC(=O)c2ccc(-n3c(=O)[nH]c4ccccc4c3=O)cc2)s1`, the growth with HCT-15 colon is 95.2% (inactive); with HT29 colon it was 68.8% (inactive); in the assay on SNB-75 CNS, 53.3% (inactive); with SNB-19 CNS, 51.8% (inactive); in the assay on U251 CNS, 27.1% (inactive); in the assay on PC-3 prostate, 76.2% (inactive). Moreover, the growth with SK-MEL-5 melanoma was 27.7% (inactive); in the assay on UACC-62 melanoma, 67.2% (inactive); in the assay with LOX IMVI melanoma, 41.8% (inactive); in the assay with SK-MEL-28 melanoma it was 74.9% (inactive).
For the compound `Cc1cn(-c2cc(NC(=O)c3ccc(C)c(-n4cc(-c5cnc6cccnn56)nn4)c3)cc(C(F)(F)F)c2)cn1`, the growth in the assay on HCT-15 colon was 84.8% (inactive); in the assay on HT29 colon it was 7.41% (active); in the assay with SNB-75 CNS it was 122% (inactive); in the assay with SNB-19 CNS, 109% (inactive); in the assay on U251 CNS, 44.3% (inactive); in the assay on PC-3 prostate, 102% (inactive). Besides, the growth with SK-MEL-5 melanoma was 53.9% (inactive); in the assay with UACC-62 melanoma it was 11.3% (inactive); in the assay with LOX IMVI melanoma, 26.8% (inactive); in the assay with SK-MEL-28 melanoma it was 23.5% (inactive).
Take `O=C1C=CC(=CC=C2N(Cc3ccc4ccccc4c3)c3ccccc3N2Cc2ccc3ccccc3c2)C=C1`: the growth is 94.7% (inactive) and 95.3% (inactive) with HCT-15 colon; 15.1% (inactive) and 13.2% (inactive) in the assay with HT29 colon; 39.6% (inactive) and 26.9% (inactive) in the assay on SNB-75 CNS; 8.3% (active) and 11.1% (inactive) in the assay with SNB-19 CNS; 17.4% (inactive) and 17.6% (inactive) in the assay with U251 CNS; 18.6% (inactive) and 16.6% (inactive) with PC-3 prostate. In addition, the growth in the assay on SK-MEL-5 melanoma is -64.3% (active) and -51.3% (active); in the assay on UACC-62 melanoma, 2.32% (active) and 11.9% (inactive); in the assay with LOX IMVI melanoma, 14.8% (inactive) and 19.6% (inactive); with SK-MEL-28 melanoma, 16.7% (inactive) and 20.5% (inactive).
For `Cc1ccc(C(=O)Nc2ccc(-n3ccnc3)c(C(F)(F)F)c2)cc1C#Cc1cnc2cccnn12`, the growth is 20.7% (inactive) in the assay with HCT-15 colon; 17.8% (inactive) with HT29 colon; -2.9% (active) in the assay with SNB-75 CNS; 36.4% (inactive) in the assay with SNB-19 CNS; 33.6% (inactive) with U251 CNS; -16.3% (active) with PC-3 prostate. Besides, the growth was -55% (active) in the assay with SK-MEL-5 melanoma, -15.1% (active) with UACC-62 melanoma, 3.66% (active) in the assay on LOX IMVI melanoma and -10.8% (active) in the assay with SK-MEL-28 melanoma.
Turning to `Clc1ccc(-c2nc3c4c(-c5ccccc5)c(-c5ccccc5)n(Cc5ccccc5)c4ncn3n2)cc1`, the growth in the assay on HCT-15 colon is 13.6% (inactive); in the assay with HT29 colon, -2% (active); with SNB-75 CNS, -23.1% (active); with SNB-19 CNS, 8.49% (active); with U251 CNS, 15.1% (inactive); in the assay with PC-3 prostate, -1.48% (active). The growth with SK-MEL-5 melanoma is -94.6% (active); in the assay on UACC-62 melanoma it was 11.7% (inactive); with LOX IMVI melanoma, 11.9% (inactive); in the assay on SK-MEL-28 melanoma, 36.2% (inactive).
